Reference: PubChem BioAssay AID1159580 (chemical genetic matrix, 2015)
The campaign covered roughly 5,500 compounds. About 2,000 (36%) were called active. Another 18% or so got no clear call; they are omitted. Some of the results follow. Unmarked numbers belong to inactive results. Cut-off read from the data, not from the text of the source: active = normalized growth mostly below about 0.91 (no sharp cut-off); inconclusive = no clear call, values can overlap the other calls; inactive = mostly above about 0.92.

Assay: chemical genetic growth profiling, strain panel (AID 1159580);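 note: tested at 20 µM; growth read once vehicle control cultures reached saturation at 30 °C; 1 = growth at the plate median or of vehicle wells; lower values mean less growth of the strain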
Details: S. cerevisiae deletion strains, growth OD

CCOP(=S)(OCC)SCn1c(=O)oc2cc(Cl)ccc21
normalized growth (locus YAL013W, strain DEP1, active compounds read low): 1
normalized growth (locus YAL021C, strain ccr4, active compounds read low): 0.957
normalized growth (locus YAL026C, strain drs2, active compounds read low): 0.972
normalized growth (locus YAL030W, strain snc1, active compounds read low): 0.947
normalized growth (locus YBL061C, strain skt5, active compounds read low): 0.949
normalized growth (locus YBR009C, strain hhf1, active compounds read low): 1.35 [resistant] (active)
normalized growth (locus YBR021W, strain FUR4, active compounds read low): 0.998
normalized growth (locus YBR023C, strain chs3, active compounds read low): 0.946
normalized growth (locus YBR171W, strain sec66, active compounds read low): 0.922
normalized growth (locus YBR229C, strain ROT2, active compounds read low): 0.997
normalized growth (locus YBR231C, strain swc5, active compounds read low): 0.956
normalized growth (locus YBR279W, strain paf1, active compounds read low): 0.977
normalized growth (locus YCL011C, strain gbp2, active compounds read low): 0.961
normalized growth (locus YCL016C, strain dcc1, active compounds read low): 0.955
normalized growth (locus YCL029C, strain bik1, active compounds read low): 0.985
normalized growth (locus YCL061C, strain MRC1, active compounds read low): 0.956
normalized growth (locus YCL069W, strain vba3, active compounds read low): 0.968
normalized growth (locus YCR088W, strain abp1, active compounds read low): 0.961
normalized growth (locus YDL005C, strain med2, active compounds read low): 0.968
normalized growth (locus YDL035C, strain GPR1, active compounds read low): 0.987
normalized growth (locus YDL040C, strain nat1, active compounds read low): 0.961
normalized growth (locus YDL074C, strain BRE1, active compounds read low): 0.928
normalized growth (locus YDL101C, strain DUN1, active compounds read low): 1.01
normalized growth (locus YDL134C, strain PPH21, active compounds read low): 0.991
normalized growth (locus YDL185W, strain tfp1, active compounds read low): 1
normalized growth (locus YDL192W, strain arf1, active compounds read low): 0.989
normalized growth (locus YDR001C, strain nth1, active compounds read low): 0.96
normalized growth (locus YDR069C, strain doa4, active compounds read low): 0.956
normalized growth (locus YDR101C, strain arx1, active compounds read low): 0.992
normalized growth (locus YDR137W, strain rgp1, active compounds read low): 0.81 (active)
normalized growth (locus YDR150W, strain NUM1, active compounds read low): 0.995
normalized growth (locus YDR159W, strain sac3, active compounds read low): 0.97
normalized growth (locus YDR162C, strain NBP2, active compounds read low): 0.987
normalized growth (locus YDR195W, strain ref2): 1.04
normalized growth (locus YDR297W, strain sur2, active compounds read low): 0.943
normalized growth (locus YDR318W, strain mcm21, active compounds read low): 0.993
normalized growth (locus YDR334W, strain swr1, active compounds read low): 0.965
normalized growth (locus YDR335W, strain msn5, active compounds read low): 0.974
normalized growth (locus YDR388W, active compounds read low): 0.994
normalized growth (locus YDR392W, strain spt3, active compounds read low): 0.872
normalized growth (locus YDR502C, strain sam2, active compounds read low): 0.986
normalized growth (locus YEL003W, strain gim4, active compounds read low): 0.961
normalized growth (locus YEL037C, strain rad23, active compounds read low): 0.975
normalized growth (locus YEL061C, strain CIN8 (second series), active compounds read low): 0.96
normalized growth (locus YEL061C, strain CIN8, active compounds read low): 0.99
normalized growth (locus YER015W, strain faa2, active compounds read low): 0.967
normalized growth (locus YER016W, strain bim1, active compounds read low): 0.958
normalized growth (locus YER110C, active compounds read low): 0.993
normalized growth (locus YER111C, strain swi4, active compounds read low): 0.965
normalized growth (locus YER155C, strain BEM2 (second series), active compounds read low): 0.952
normalized growth (locus YER155C, strain BEM2, active compounds read low): 0.993
normalized growth (locus YER167W, strain BCK2, active compounds read low): 1
normalized growth (locus YFR010W, strain ubp6, active compounds read low): 0.979
normalized growth (locus YGL078C, strain dbp3, active compounds read low): 0.984
normalized growth (locus YGL086W, strain mad1, active compounds read low): 0.986
normalized growth (locus YGL167C, strain pmr1, active compounds read low): 0.921
normalized growth (locus YGL173C, strain kem1, active compounds read low): 0.943
normalized growth (locus YGL227W, strain vid30, active compounds read low): 0.963
normalized growth (locus YGL240W, strain doc1, active compounds read low): 0.935
normalized growth (locus YGL248W, strain PDE1, active compounds read low): 0.985
normalized growth (locus YGL253W, strain hxk2, active compounds read low): 0.961
normalized growth (locus YGR078C, strain PAC10, active compounds read low): 0.994
normalized growth (locus YGR135W, strain pre9, active compounds read low): 0.977
normalized growth (locus YGR229C, strain SMI1, active compounds read low): 1.01
normalized growth (locus YGR252W, strain gcn5, active compounds read low): 0.987
normalized growth (locus YHR013C, strain ard1, active compounds read low): 1.01
normalized growth (locus YHR027C, strain rpn1, active compounds read low): 0.959
normalized growth (locus YHR030C, strain SLT2, active compounds read low): 0.984
normalized growth (locus YHR079C, strain IRE1 (second series), active compounds read low): 0.996
normalized growth (locus YHR094C, strain hxt1, active compounds read low): 0.994
normalized growth (locus YHR129C, strain ARP1, active compounds read low): 0.986
normalized growth (locus YHR142W, strain chs7, active compounds read low): 0.954
normalized growth (locus YHR200W, strain rpn10, active compounds read low): 0.99
normalized growth (locus YIL066C, strain RNR3, active compounds read low): 1.01
normalized growth (locus YIL073C, strain SPO22, active compounds read low): 1.06
normalized growth (locus YIL125W, strain kgd1, active compounds read low): 0.984
normalized growth (locus YIR030C, strain dcg1, active compounds read low): 0.989
normalized growth (locus YJL092W, strain hpr5, active compounds read low): 0.965
normalized growth (locus YJL095W, strain BCK1 (second series), active compounds read low): 0.941
normalized growth (locus YJL095W, strain BCK1, active compounds read low): 0.975
normalized growth (locus YJL115W, strain asf1, active compounds read low): 0.969
normalized growth (locus YJL129C, strain trk1, active compounds read low): 0.907
normalized growth (locus YJL134W, strain LCB3, active compounds read low): 0.994
normalized growth (locus YJL154C, strain vps35, active compounds read low): 0.972
normalized growth (locus YJL164C, strain tpk1, active compounds read low): 0.943
normalized growth (locus YJL166W, strain qcr8, active compounds read low): 0.942
normalized growth (locus YJL168C, strain set2, active compounds read low): 0.991
normalized growth (locus YJL187C, strain SWE1 (second series), active compounds read low): 1
normalized growth (locus YJL187C, strain SWE1, active compounds read low): 0.95
